# Shown are actives, neighbours in structure and some others; about 2.4% of the full set was active somewhere.
# TMEM16A act: mouse TMEM16A channel activation, primary screen; B-score at 10 µM; HEK293 TMEM16A/YFP-H148Q/I152L, iodide quench fluorescence; active compounds read low; hit rate 0.3% among 340,000;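 active = fluorescence-ratio B-score plate-corrected deviation score at least 3 library SD below zero, with starting fluorescence score within 5 deviations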;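 note: channel opened by trigger with iodide after compound preincubation; score built on the fluorescence ratio of max minus min over baseline; more negative score means more quench and so TMEM16A activation or potentiation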
# Target sequence (Q8BHY3 whole entry, looked up): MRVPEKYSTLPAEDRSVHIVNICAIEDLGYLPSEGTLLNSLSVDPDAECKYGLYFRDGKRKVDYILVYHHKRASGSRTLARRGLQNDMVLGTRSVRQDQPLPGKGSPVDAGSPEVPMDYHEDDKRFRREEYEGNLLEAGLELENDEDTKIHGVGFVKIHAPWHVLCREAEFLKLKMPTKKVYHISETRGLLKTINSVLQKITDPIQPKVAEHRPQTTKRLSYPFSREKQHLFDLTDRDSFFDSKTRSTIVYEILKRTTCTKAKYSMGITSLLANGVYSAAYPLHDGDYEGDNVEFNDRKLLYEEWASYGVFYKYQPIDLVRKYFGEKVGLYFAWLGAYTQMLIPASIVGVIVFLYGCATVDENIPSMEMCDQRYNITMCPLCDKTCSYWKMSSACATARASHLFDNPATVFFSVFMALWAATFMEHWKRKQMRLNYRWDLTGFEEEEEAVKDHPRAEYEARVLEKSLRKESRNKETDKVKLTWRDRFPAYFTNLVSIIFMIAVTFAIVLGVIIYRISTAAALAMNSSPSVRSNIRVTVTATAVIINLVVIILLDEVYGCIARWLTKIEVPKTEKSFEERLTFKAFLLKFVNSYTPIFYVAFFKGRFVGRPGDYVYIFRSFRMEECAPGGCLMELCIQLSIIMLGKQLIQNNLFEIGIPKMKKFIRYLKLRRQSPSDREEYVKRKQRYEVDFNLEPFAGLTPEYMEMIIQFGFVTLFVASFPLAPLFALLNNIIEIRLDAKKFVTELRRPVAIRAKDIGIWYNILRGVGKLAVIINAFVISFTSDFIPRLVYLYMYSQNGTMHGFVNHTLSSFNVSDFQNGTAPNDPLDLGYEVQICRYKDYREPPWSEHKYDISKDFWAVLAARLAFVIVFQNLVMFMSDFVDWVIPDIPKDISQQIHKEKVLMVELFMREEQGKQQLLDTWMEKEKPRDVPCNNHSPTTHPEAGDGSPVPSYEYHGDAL
# CRFR2-BP ag: agonists of human CRF-binding protein/CRF-R2 receptor complex. HEK293 CRF-R2/CRF-BP, calcium dye fluorescence (FLIPR); percent of saturating CRF peptide response. activation, % at 13.2 µM. hit rate 0.46% among 350,000;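 active = activation of at least 50%, plus an integration ratio under a set limit after plate pattern correction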;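 note: plate controls were neutral control wells without compound for no effect and CRF at EC100 for full effect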
# cardiac RTF act: increases calcium sensitivity of human cardiac regulated thin filaments | P19429+P45379 | IANBD-labeled TnC RTF fluorescence at EC20 calcium; 0% EC20 calcium, 100% full calcium | activation, % at 7.2 µM | hit rate 0.24% among 340,000;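 active = activation above the mean over all tested compounds plus 3 SD, cut at about 30% in these data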;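 note: rise in fluorescence read as greater calcium sensitivity of cardiac thin filaments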
# CRFBP-R2 block: antagonists of CRF-binding protein/CRF-R2 receptor complex | AID 588475 | inhibition, % at 11.8 µM | HEK293 CRF-R2/CRF-BP, CRF-induced calcium fluorescence | hit rate 0.59% among 350,000;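 active = inhibition of the ligand-induced calcium signal above about 50% at the single tested concentration, limit read from the data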
# Cardiac RTF inh: cardiac RTF calcium desensitization; P19429+P45379; IANBD-labeled cardiac RTF, Ca2+ fluorescence; inhibition, % at 7.15 µM; hit rate 0.12% among 340,000; AID 493244;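 active = inhibition above the mean inhibition of all tested compounds plus 3 SD, cut at about 17% in these data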;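 note: assay run at fixed EC70 calcium of 1.6 mM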
# TMEM16A inh: mouse TMEM16A channel inhibition, primary screen; normalized B-score (activity score, 25-100; higher = stronger inhibition) at 10 µM; hit rate 1.2% among 310,000; HEK293 TMEM16A/YFP iodide influx fluorescence, ionomycin;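 active = ratio plate-corrected score three or more library SD toward inhibition, starting fluorescence score within five deviations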;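 note: score derived from kinetic fluorescence span divided by baseline fluorescence per well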
# The depositor's hits bear a star; i = inactive; nt = not tested or not shown.
SMILES,TMEM16A act,CRFR2-BP ag,cardiac RTF act,CRFBP-R2 block,Cardiac RTF inh,TMEM16A inh
Cc1ccc(CNc2ccc3c(c2)ncn3C(C)C)cc1,-13*,61*,-2,-46,-9,i
COc1cccc(NC(=O)CSc2nc3ccccc3c(=O)n2CCCC(=O)NCCCN2CCOCC2)c1,i,-3,-6,7,-2,i
O=C(N/N=C/c1ccccc1Br)c1cccc(S(=O)(=O)N2CCOCC2)c1,i,-1,0,1,2,nt
CN(C)S(=O)(=O)c1ccc(NC(=O)CSc2nnc(-c3ccco3)n2N)cc1,i,-1,-3,0,-4,nt
O=C(Cc1ccc(F)cc1)c1ccc(O)cc1O,i,2,3,17,-7,i
CCOCCCNc1nc2c(C)cccn2c(=O)c1/C=C1\SC(=S)N(C(C)CC)C1=O (configuration not stated),i,109*,29,-77,-33,i
Cc1ccc(Cl)c(NC(=O)CSc2n[nH]c(=O)n2C2CC2)c1Cl,i,0,-2,4,-10,nt
CC(=O)Nc1ccc(NS(=O)(=O)c2ccccc2)cc1,i,0,3,-2,-4,i
O=C(/C=C/c1cc[n+](CC(=O)c2ccc3cccc4c3c2CC4)cc1)c1ccc2cccc3c2c1CC3,i,5,-23,-9,17*,i
O=C(NC1CCCC1)c1sc(=S)n2c1[nH]c(=O)c1ccccc12,i,87*,0,30,5,i
CSc1nnc(N2C(=O)C(O)=C(C(=O)c3ccco3)C2c2cccc(Cl)c2)s1 (configuration not stated),i,23,9,-21,-11,i
COc1ccccc1C(=O)NNC(=S)NC(=O)c1sc2ccccc2c1Cl,-6.2*,170*,3,-94,-5,100*
Cc1ccc(NC(=O)CSCC(=O)OCc2cc(=O)oc3cc(O)ccc23)c(C)c1,i,-3,-10,9,-9,i
CCOC(=O)c1c(CC(C)C)csc1NC(=O)C(C)C,i,1,5,-12,-2,25*
CN(C)c1nc(N)c2nccnc2n1,i,1,-4,16,-2,nt
O=C(NCc1ccccc1)C1(C(F)(F)F)C/C(=C/CCO)CCCO1 (configuration not stated),i,-1,-3,5,1,i
CC(CCc1ccco1)NC(=O)CCc1nnc2ccc(NCc3ccccc3)nn12 (configuration not stated),i,1,-1,53*,-7,i
COc1ccc(NC(=O)COC(=O)c2cc(C)oc2C)c([N+](=O)[O-])c1,i,0,0,-1,-7,nt
Cc1cc(C)nc(N2CCC(C(=O)NCc3ccccc3)CC2)n1,i,-2,4,-2,-10,i
O=C(Nc1ccc(Br)cc1)C1CCN(C(=O)c2ccco2)CC1,i,1,-6,10,-12,i
COc1cc(C2C(C(=O)c3ccco3)=C(O)C(=O)N2c2cc(C)on2)cc(Br)c1O (configuration not stated),i,1,8,80*,-7,i
O=C(NCc1ccncc1)C1CCN(S(=O)(=O)c2ccc(Cl)c(C(F)(F)F)c2)CC1,i,-2,2,9,-1,nt
COc1cc(CN(CCN(C)C)Cc2ccccc2)ccc1OCc1ccccc1,i,7,2,-24,-7,i
Cc1cc(C)nc(N2CCC(CNC(=O)CCc3ccccc3)CC2)n1,-7.7*,-2,3,6,4,i
O=C(Oc1ccc2cc(Br)ccc2c1)N1CCCCCC1,nt,nt,nt,nt,nt,100*
SMILES,TMEM16A act,CRFR2-BP ag,cardiac RTF act,CRFBP-R2 block,Cardiac RTF inh,TMEM16A inh
CC(C)(CO)NCC#Cc1ccccc1,i,1,34*,-2,-4,i
O=[N+]([O-])/C=C\c1ccc(N2CCCC2)c(F)c1,i,106*,5,-89,-7,nt
CCn1nc(C)c(NC(=O)Nc2cccc(Cl)c2Cl)c1C,i,-4,12,53*,-2,i
O=c1c2cc3c(cc2[nH]c(=S)n1C1CCN(Cc2ccccc2)CC1)OCO3,i,1,2,-15,-11,i
CC(C)(C)c1ccc(N/N=C(\C#N)S(=O)(=O)C(C)(C)C)cc1,i,28,0,12,-8,i
C#CCOCCOCCOCCNc1nc(N2CCN(C(=O)CCCCCCCCCCNC(=O)Cn3cc(CCCCCN)nn3)CC2)nc(N2CCN(C(=O)CCCCCCCCCCNC(=O)[C@@H](CCSC)n3cc(CCO)nn3)CC2)n1,-4.6*,12,10,-18,-2,i
CCOc1cccc(C(=O)Nc2ccc3oc(Cc4ccc(Cl)cc4)nc3c2)c1,i,1,1,-10,-4,100*
NC(=NCCc1c[nH]c2ccccc12)NC(=O)c1ccc(Cl)cc1,i,1,5,-3,-3,100*
CC(C)=C1C2CCC1C(C(=O)Nc1sc(C)c(-c3ccc(C(C)C)cc3)c1C(N)=O)C2C(=O)O (configuration not stated),i,78*,-6,109*,-2,i
COC1=CC(=O)C(O)=C(CCCCCCC/C=C/CCCCCCCC2=C(O)C(=O)C=C(OC)C2=O)C1=O,i,-1,-25,4,7,100*
CSc1ccc(CN(C)C(=O)c2cccc(S(=O)(=O)N3CCN(Cc4ccccc4)CC3)c2)cc1,i,3,-16,5,3,100*
COc1cc(C(=O)NCCNC(=O)c2ccco2)cc(OC)c1OC,nt,3,2,16,-5,nt
Cc1cc(C(=O)OCC(=O)Nc2cccc(S(=O)(=O)N(C)C)c2)c(C)o1,i,-2,0,-1,-12,i
COc1ccc(/C(O)=C/c2nc3ccccc3n(-c3ccccc3)c2=O)cc1,i,132*,14,-41,-8,i
c1ccc2c(c1)CCCN2Cc1nnnn1CC1CCCO1 (configuration not stated),i,7,37*,9,-64,i
Cn1c(-c2ccc(C=O)s2)nc2c3ccccc3c3ccccc3c21,i,112*,81*,-122,-14,i
CNc1ncnc(Sc2nc(N)nc3nc[nH]c23)c1[N+](=O)[O-],i,3,-3,-6,2,nt
